Bioassay records: PubChem BioAssay, National Center for Advancing Translational Sciences (NCATS)
Giardia kill – Small Molecules that selectively kill Giardia lamblia: qHTS. Giardia lamblia trophozoite viability. activity change, % at 7.66 µM, hits read low. 340,000 compounds, 0.15% hits; in the data active means activity change below about -80%; inconclusive means between about -30% and that limit;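 further: parasites exposed to compound for two days anaerobically before the ATP read; on the % scale 0 is the no-effect control and ±100 the full control effect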
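Trophozoite viability was measured as ATP-dependent luminescence, read 15-30 min after reagent addition. Before that, parasites at 100 cells/well were exposed to compounds for 48 h, anaerobically, at 37 deg C.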
ClpP mod – qHTS Assay for Activators of ClpP. 340,000 compounds, 1.9% hits. ATP-dependent Clp protease proteolytic subunit (Bacillus subtilis (strain 168)), P80244. Potency, µM (highest dose often 57.5 µM), for inactives: at the highest dose activity change, negative = active. AID 651965, 2013. purified B. subtilis ClpP, FRET peptide cleavage, 20 min; active means well fitted falling curve with a large enough effect; inconclusive means small, poorly fitted or top-dose-only effect; inactive means no such curve, though single readings can be large or run the other way; further: potency means the concentration at half of the fitted maximal effect; the source files actives as falling curves though it sought activators and does not explain the sign; nearly all actives have a fitted effect of over 65% in size
Target sequence (P80244 whole entry, looked up): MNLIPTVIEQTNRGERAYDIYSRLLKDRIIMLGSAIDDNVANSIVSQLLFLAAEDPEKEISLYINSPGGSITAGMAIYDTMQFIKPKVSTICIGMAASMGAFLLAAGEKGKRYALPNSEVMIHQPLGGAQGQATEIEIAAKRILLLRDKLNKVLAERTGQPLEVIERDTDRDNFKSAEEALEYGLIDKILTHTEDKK
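Purified B. subtilis ClpP, 10 microg/mL final in Tris/HCl pH8 with KCl, BSA, glycerol and Tween-20, cleaved an Abz/nitrotyrosine-quenched decapeptide. Fluorescence (ex 320, em 430) was read at 0 and 20 min at room temperature. Delta was normalized to 5.8 microM ADEP and DMSO/no-enzyme controls.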
uPA surface inh – qHTS for Inhibitors of Cell Surface uPA Generation; AID 540303, 2011; cell surface uPA generation assay, qHTS; 330,000 compounds, 0.31% hits; Potency, µM (titrated, usually from 38.3 µM), without a hit: at the top dose activity change, negative = inhibition, usual class: inhibitors; active means well fitted inhibition curve with a large enough effect; inconclusive means small, poorly fitted or top-dose-only effect; inactive means no such curve, though single readings can be large or run the other way; tested in mouse RAW 264.7 cells; further: potency means the concentration at half of the fitted maximal effect; on the % scale 0 is the no-effect control and ±100 the full control effect; nearly all actives have a fitted effect of over 55% in size
p53 reactivator – qHTS assay for re-activators of p53 using a Luc reporter | H1299 p53-A138V BP100-luciferase reporter, luminescence, 24 h | Potency, µM (series often up to 92.2 µM), inactives show at the highest dose activity change, positive = activation, actives largely listed as activators | 320,000 compounds, 0.063% hits | AID 504706, 2011; further: potency means the concentration at half of the fitted maximal effect; % of control where 0% means no effect; nearly all actives have a fitted effect of over 45% in size
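H1299 (p53-null), stable ts p53-A138V + BP100-Luc; 1000 cells/well, Opti-MEM/10% FBS; cpd 4 pt, 1:5; 24 h, 37 deg C, 5% CO2; detection reagent 10 min RT; luminescence.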
Mito fusion yeast – qHTS Assay for Small Molecule Inhibitors of Mitochondrial Division or Activators of Mitochondrial Fusion; S. cerevisiae fusion-defective mutant growth rescue, CellTiterGlo 48 h; 320,000 compounds, 0.23% hits; Potency, µM (doses to about 46.1 µM), inactives show at the top dose growth rescue (activation), most hits filed as activators; further: potency means the concentration at half of the fitted maximal effect; % of control where 0% means no effect; nearly all actives have a fitted effect of over 45% in size
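Temperature-sensitive fusion-defective S. cerevisiae (e.g. fzo1-1, mgm1-5) were grown with compound in YPEG medium (3% ethanol, 3% glycerol) for 48 hours at 37C. Growth rescue was measured as viability by CellTiterGlo luminescence after 10 minutes at ambient.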
B2AR arrestin – qHTS assay of beta-arrestin-biased ligands of beta2-adrenergic receptor; Beta-2 adrenergic receptor (Homo sapiens), P07550; beta-arrestin recruitment to beta2AR, cell-based reporter; Potency, µM (titrated, usually from 46.1 µM), without a hit: at the highest dose activation, hits mostly activators; 330,000 compounds, 0.02% hits; AID 492947, 2010;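 further: potency means the concentration at half of the fitted maximal effect; 0% = DMSO controls and full agonism = EC100 isoproterenol or metaproterenol; nearly all actives have a fitted effect of over 65% in size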
Target sequence (P07550 whole entry, looked up): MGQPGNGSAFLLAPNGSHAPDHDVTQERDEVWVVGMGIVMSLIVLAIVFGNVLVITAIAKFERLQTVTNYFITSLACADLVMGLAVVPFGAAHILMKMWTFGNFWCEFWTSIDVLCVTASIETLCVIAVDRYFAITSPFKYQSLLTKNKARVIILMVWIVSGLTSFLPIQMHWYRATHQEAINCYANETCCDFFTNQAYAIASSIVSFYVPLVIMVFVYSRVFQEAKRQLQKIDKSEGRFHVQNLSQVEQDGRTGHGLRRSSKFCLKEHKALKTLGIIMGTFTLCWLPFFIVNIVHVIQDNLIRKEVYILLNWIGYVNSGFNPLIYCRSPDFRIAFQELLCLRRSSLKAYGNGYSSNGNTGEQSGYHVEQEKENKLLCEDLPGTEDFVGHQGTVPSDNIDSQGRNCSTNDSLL
ClpP inh valid – qHTS Assay for Activators of ClpP: Hit Validation of Inhibitors. shares compounds with ClpP mod. purified B. subtilis ClpP, FRET-FV substrate cleavage, 20 min. Potency, µM (top dose mostly 57.5 µM), without a hit: top-dose activity change, negative = inhibition, actives largely listed as inhibitors. 470 compounds, 40% hits; further: potency means the concentration at half of the fitted maximal effect; on the % scale 0 is the no-effect control and ±100 the full control effect; nearly all actives have a fitted effect of over 70% in size
Numbers without * were called inactive; ? = inconclusive; / = not tested or not shown. This is a sample that favours compounds with a hit; in the whole collection about 2.1% have one here. Unless noted, the call rests on the fitted dose curve; in most records, active means well fitted curve in the direction sought with a large enough effect; inconclusive means small, poorly fitted or top-dose-only effect, or another doubt; inactive means no such curve, though single readings can be large; an effect the other way counts as inactive or inconclusive.

SMILES | Giardia kill | ClpP mod | uPA surface inh | p53 reactivator | Mito fusion yeast | B2AR arrestin | ClpP inh valid
Cc1ccc(C(=O)OCC(=O)Nc2c(C)nn(-c3ccccc3)c2C)c(O)c1 | / | -2% | / | / | / | / | /
CCc1ccc(NC(=O)c2sc3nc(C)cc(C)c3c2NC(=O)c2ccccc2OC)cc1 | / | 41% | / | / | / | / | 24µM*
Cc1ccc(S(=O)(=O)c2nc(-c3ccccc3Cl)oc2N(C)C)cc1 | -21 | -14% | 1% | 16% | 8% | 0% | /
O=C(Nc1nnc(-c2ccncc2)s1)C1CCCO1 (centres undefined) | 11 | 6.3µM* | -1% | ? | 5% | 0% | 12µM*
O=[N+]([O-])c1ccc(-c2nnc(-c3ccccc3)c(NCCCO)n2)cc1 | 23 | -1% | 1% | -10% | -2% | 0% | /
COc1ccc(S(=O)(=O)N2CCN(CC(=O)Nc3cc(OC)cc(OC)c3)CC2)cc1 | 3 | 66% | 5% | 4% | -4% | -1% | 1%
CCc1nc2ccc(C(=O)NCc3cc(OC)ccc3OC)cc2nc1CC | / | 0% | / | / | / | / | /
COC(=O)CN1CCN(C(=O)c2ccc(F)cc2)c2ccccc2C1 | 4 | 176% | 5% | -2% | 1% | 0% | 1%
CCOC(=O)c1oc2ccccc2c1NC(=O)COc1cccc(OC)c1 | -18 | 48% | / | -1% | 2% | 0% | 19µM*
CCOc1cc(CNC2CCCC2)ccc1OCc1ccccc1Cl | -26 | 2% | -6% | 0% | -5% | 0% | /
COc1cccc(-c2nc(-c3ccc(NC(=O)c4cccs4)cc3)no2)c1 | 1 | 41% | -3% | ? | -1% | 1% | ?
Cn1cc(/C=C/c2ccnc3ccccc23)c2ccccc21 | / | -1% | / | / | / | / | /
CCCCNC(=O)C(NC(=O)c1ccccc1)C(=O)c1ccccc1 (centres undefined) | / | 1% | / | / | / | / | /
CCC(C)NC(=O)c1cc2cc3ccc(OC)cc3nc2s1 (centres undefined) | -5 | 10µM* | -13% | 13% | 2% | 0% | 14µM*
COc1cc(NC(=O)Cn2c(=O)oc3cc(S(=O)(=O)N4CCCCCC4)ccc32)cc(OC)c1 | / | -1% | / | / | / | / | /
Cc1ccc(Nc2c(-c3ccc(Br)o3)nc3ccccn23)cc1 | / | 8.9µM* | / | / | / | / | ?
COc1ccc(-c2cc(C(=O)NCCc3ccccc3)c3c(-c4ccccc4)[nH]nc3n2)cc1OC | / | 395% | / | / | / | / | 24µM*
CN(C)c1ccc(NC(=O)Nc2nc(C(N)C3CCCCC3)cs2)cc1 (centres undefined) | / | -1% | / | / | / | / | /
Nc1nc2ccccc2n1/N=C/c1cccnc1 | 13 | 0% | 13% | / | / | / | /
CN1CCN(C(=O)CCCN2C(=O)/C(=C/c3ccccc3)SC2=S)CC1 | -1 | / | -3% | ? | -11% | -1% | /
Cc1ccc2cc(CN(CC3CCCO3)C(=O)NC3CCCCC3)c(=O)[nH]c2c1C (centres undefined) | -2 | ? | -16% | 3% | 11% | 0% | /
CCCCCCC(=O)Nc1cc2c(C)cc(=O)oc2cc1C | 22 | -2% | -3% | 9% | -4% | 0% | /
O=C(NCCCN1CCCC1=O)c1cccc(NS(=O)(=O)c2ccc(Br)cc2)c1 | -21 | -2% | ? | 4% | 1% | -1% | /
Cc1ccc(S(=O)(=O)N(C)C)cc1NC(=O)COC(=O)COc1ccc2c(C)cc(=O)oc2c1 | 13 | 88% | -12% | -2% | / | 0% | -24%
CCOC(=O)c1cc2n(n1)C(C(F)(F)F)CC(C)N2 (centres undefined) | 3 | 60% | 8% | 12% | 1% | 0% | 0%
SMILES | Giardia kill | ClpP mod | uPA surface inh | p53 reactivator | Mito fusion yeast | B2AR arrestin | ClpP inh valid
COC(=O)c1cc(Cl)c(NC(=O)c2cc3ccccc3o2)cc1OC | -5 | 37% | 1% | -1% | 7% | 0% | -26%
COc1cccc(NC(=O)Cn2c(-c3cncs3)nc3ccccc32)c1 | 1 | 8.9µM* | -4% | -6% | -1% | 0% | -7%
O=C(OCC(=O)N1CCN(C(=O)COC(=O)c2ccccc2NCCO)CC1)c1ccccc1NCCO | -5 | 4% | 12% | / | / | / | /
CN(C)c1cccc(C(=O)Nc2ccc(-c3nc4ccccc4s3)cc2)c1 | / | 3.5µM* | / | / | / | / | -1%
O=C1Nc2ccc(F)cc2C12Nc1ccccc1-c1nnc(SCc3ccccc3F)nc1O2 (centres undefined) | -14 | 40% | 2% | 13% | 8% | 0% | 10%
Cc1ccc(C2CC(=O)n3nc(-c4ccc(Cl)cc4)nc3S2)cc1 (centres undefined) | / | -3% | / | / | / | / | /
O=S(=O)(Cc1ccc(Cl)cc1)c1ccccc1-c1nnc(-c2ccc(Cl)cc2)o1 | -16 | 64% | -2% | -3% | -6% | 0% | 27µM*
CCOc1cc(C2NN=C(c3ccccc3)S2)ccc1OCc1ccccc1Cl (centres undefined) | -17 | 3.5µM* | -6% | 19% | 1% | 0% | ?
CCOC(=O)c1c(-c2ccc(C)s2)csc1NC(=O)c1cccs1 | 6 | -9% | -4% | 4% | 0% | 0% | /
Cc1ccc(-c2nnc(-c3ccccc3S(=O)(=O)Cc3ccc(Cl)cc3)o2)cc1 | -2 | 65% | -7% | 0% | -3% | 0% | 14µM*
COc1ccccc1NC(=O)Cn1c2ccccc2c2nc3n(c(=O)c21)CCS3 | 20 | 3.2µM* | 6% | 2% | -3% | 0% | ?
O=C(Nc1ccc2c(c1)Cc1ccccc1-2)c1ccncc1 | -14 | 10µM* | 1% | 27% | 6% | 3% | -6%
Cc1ccc2[nH]c(=O)c(CN(Cc3ccc4c(c3)OCO4)Cc3nnnn3C3CCCC3)cc2c1 | 15 | 81% | -10% | / | ? | / | -19%
COc1ccc(-c2cc(C(C)=O)c(C)n2CCC(=O)NCc2ccc(F)cc2)cc1 | / | 2% | / | / | / | / | /
O=C(NC1CCCCC1)C1c2ccccc2OCC(=O)N1Cc1ccco1 (centres undefined) | / | 2% | / | / | / | / | /
COc1ccc(NC(=O)C(c2cc3ccccc3o2)n2c(=O)c(-c3cc4ccccc4[nH]3)nc3ccccc32)cc1 (centres undefined) | / | 33% | / | / | / | / | -2%
